Source: PubChem (The Scripps Research Institute Molecular Screening Center)
Most compounds without a hit are left out; they make up all but 2.9% or so of the library.
PLC-gamma1 inh = PLC-gamma1 (human) inhibition, primary screen; P19174; purified PLC-gamma1, fluorogenic substrate, fluorescence; inhibition, % at 12.2 µM; 370,000 tested, 0.84% active; AID 720700; in the data active = inhibition above about 9.5%
ADAM10 inh = inhibitors of human ADAM10; O14672; recombinant ADAM10, EDANS/DABCYL FRET peptide cleavage, 3 h; inhibition, % at 7 µM; 370,000 tested, 0.62% active; AID 720582;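 active = inhibition above a per-campaign cutoff equal to the mean of compounds falling between control-based bounds plus 3 SD, cut at about 20% in these data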;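 also: 0% = DMSO wells while the 100% control is not disclosed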
Target sequence (O14672 214-748 limits assumed): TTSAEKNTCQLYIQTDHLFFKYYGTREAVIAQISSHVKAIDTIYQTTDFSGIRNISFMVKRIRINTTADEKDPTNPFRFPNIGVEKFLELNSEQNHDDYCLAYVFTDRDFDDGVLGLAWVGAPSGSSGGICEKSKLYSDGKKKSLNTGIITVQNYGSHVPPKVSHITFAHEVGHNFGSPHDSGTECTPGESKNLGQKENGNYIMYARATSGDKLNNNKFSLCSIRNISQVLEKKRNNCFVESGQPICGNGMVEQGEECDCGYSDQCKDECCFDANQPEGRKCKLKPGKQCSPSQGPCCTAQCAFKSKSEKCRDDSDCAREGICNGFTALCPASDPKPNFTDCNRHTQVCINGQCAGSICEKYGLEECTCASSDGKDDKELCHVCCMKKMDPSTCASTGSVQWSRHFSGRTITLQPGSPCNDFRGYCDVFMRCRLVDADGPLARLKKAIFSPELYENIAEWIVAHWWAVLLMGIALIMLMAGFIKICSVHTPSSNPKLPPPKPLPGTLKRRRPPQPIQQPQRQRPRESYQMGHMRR
PLC-beta3 inh = blocks human PLC-beta3 enzyme activity. 370,000 tested, 0.18% active. Purified PLC-beta3, fluorogenic substrate, fluorescence. inhibition, % at 12.2 µM;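 also: 0% = median of compound wells on plate and 100% = full blocker control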
KLK7 zymogen act = activators of human kallikrein-7 zymogen. 370,000 tested, 0.9% active. purified proKLK7, EDANS-DABCYL substrate fluorescence; 100% is mature enzyme control, 0% vehicle. P49862. activation, % at 7 µM;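 active = activation above the mean of all tested compounds plus 3 SD, computed per campaign excluding outliers beyond control limits, cut at about 13% in these data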
ADAM17 inh = ADAM17 inhibition, QFRET primary screen; 370,000 tested, 0.83% active; recombinant ADAM17, EDANS/DABCYL FRET peptide cleavage; inhibition, % at 6.95 µM; AID 720648;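 active = inhibition above the mean of compounds lying between control limits plus 3 SD, set per campaign, cut at about 8.5% in these data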;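 also: 0% = DMSO-only wells as the low control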
PLCgamma1 ctr = PLC-gamma1 inhibition, counter-screen for PLC-beta3 hits. shares compounds with PLC-gamma1 inh. purified PLC-gamma1, fluorogenic substrate, fluorescence. inhibition, % at 12.3 µM. 3,300 tested, 3.1% active; in the data active = inhibition above about 9.5%
PLCbeta3 conf = human PLC-beta3 inhibition, confirmation. shares compounds with PLC-gamma1 inh. purified PLC-beta3, fluorogenic substrate fluorescence. inhibition, % at 12.3 µM. 3,300 tested, 1% active
* = called active by the depositor. Rule as the data show it, unless noted: active = inhibition above about 11%; inactive = the rest.

How did O=C(CSc1nc2ccccc2[nH]1)Nc1cc(C(F)(F)F)ccc1N1CCOCC1 do in these assays?
PLC-gamma1 inh: 1.6; ADAM10 inh: 9.8; PLC-beta3 inh: 2.4; KLK7 zymogen act: 0.7; ADAM17 inh: 3.2

What do the screens show for `CCn1cc(C(=O)O)c(=O)c2cnc(N3CCN(C(=S)NC(=O)c4ccc(Cl)cc4Cl)CC3)nc21`?
PLC-gamma1 inh: 10.0*; ADAM10 inh: -5.4; PLC-beta3 inh: 5.3; KLK7 zymogen act: -1.1; ADAM17 inh: 1.6; PLCgamma1 ctr: -16.1; PLCbeta3 conf: -7.3

Results for COC(=O)c1ccc(OCCOc2ccccc2C)cc1 ?
PLC-gamma1 inh: 0.1; ADAM10 inh: -2.9; PLC-beta3 inh: -2.5; KLK7 zymogen act: 0.0; ADAM17 inh: 1.0

Results for COc1ccc(CN2CCN(c3ccccn3)CC2)c(OC)c1 ?
PLC-gamma1 inh: 10.0*; ADAM10 inh: 10.5; PLC-beta3 inh: 3.5; KLK7 zymogen act: 0.1; ADAM17 inh: 3.8; PLCgamma1 ctr: -7.6; PLCbeta3 conf: -0.3

How did CCN(CC(=O)N1CCCCCC1)S(=O)(=O)c1ccc(C)cc1 do in these assays?
PLC-gamma1 inh: -0.2; ADAM10 inh: 5.3; PLC-beta3 inh: 2.8; KLK7 zymogen act: 0.1; ADAM17 inh: -3.8

Results for COc1ccc2c(CN3CCOCC3)cc(=O)oc2c1 ?
PLC-gamma1 inh: -7.2; ADAM10 inh: -42.9; PLC-beta3 inh: -7.0; KLK7 zymogen act: 0.9; ADAM17 inh: -10.7

Results for O=C1/C(=C/c2ccc(Cl)cc2)SC(=S)N1CCC(=O)N1CCCCC1CCO (stereo unspecified) ?
PLC-gamma1 inh: 0.4; ADAM10 inh: 4.2; PLC-beta3 inh: -6.3; KLK7 zymogen act: -0.1; ADAM17 inh: 1.6

Results for CCN(CC(=O)NCc1cccs1)C(=O)c1ccccc1Cl ?
PLC-gamma1 inh: 6.5; ADAM10 inh: 0.5; PLC-beta3 inh: 1.3; KLK7 zymogen act: -0.5; ADAM17 inh: 4.1

How did C[C@@H](NC(=O)c1nc[nH]c1C(=O)OCc1ccccc1)c1ccccc1 do in these assays?
PLC-gamma1 inh: 0.4; ADAM10 inh: 7.3; PLC-beta3 inh: -0.3; KLK7 zymogen act: 0.1; ADAM17 inh: -0.9

Results for CCCCn1c(SCC(=O)Nc2cc(C)on2)nnc1-c1cccs1 ?
PLC-gamma1 inh: 2.2; ADAM10 inh: -2.4; PLC-beta3 inh: -2.4; KLK7 zymogen act: -0.2; ADAM17 inh: -3.3

How did Cc1cc(C)c2[nH]c(=O)c(=O)[nH]c2c1 do in these assays?
PLC-gamma1 inh: -44.2; ADAM10 inh: -37.9; PLC-beta3 inh: -67.8; KLK7 zymogen act: 1.9; ADAM17 inh: -18.6

What do the screens show for `CCOC(=O)c1c(C)nc2c(c1-c1cc(OC)c(OC)c(OC)c1)C(=O)c1ccccc1-2`?
PLC-gamma1 inh: 12.5*; ADAM10 inh: 6.1; PLC-beta3 inh: 7.0; KLK7 zymogen act: -0.5; ADAM17 inh: 4.0; PLCgamma1 ctr: -1.4; PLCbeta3 conf: -3.5

Results for Cc1ccc(CCN2CCN=C2N(C)C)cc1 ?
PLC-gamma1 inh: 3.9; ADAM10 inh: 5.8; PLC-beta3 inh: 1.2; KLK7 zymogen act: -0.4; ADAM17 inh: 3.3

How did C/C(CC(=O)Nc1ccc([N+](=O)[O-])cc1)=N\NC(=O)c1ccccc1[N+](=O)[O-] do in these assays?
PLC-gamma1 inh: 10.7*; ADAM10 inh: 18.1; PLC-beta3 inh: 4.8; KLK7 zymogen act: -0.3; ADAM17 inh: 3.9; PLCgamma1 ctr: 0.9; PLCbeta3 conf: 2.9

How did Cc1ccc(NC(=O)CN(C)C(=O)Cn2nnc(-c3ccccc3C)n2)cc1 do in these assays?
PLC-gamma1 inh: -2.0; ADAM10 inh: 6.2; PLC-beta3 inh: 3.7; KLK7 zymogen act: 0.1; ADAM17 inh: -1.9

Results for CC(C)(C)c1ccc(OCC(=O)NCc2ccco2)cc1 ?
PLC-gamma1 inh: 5.2; ADAM10 inh: 14.4; PLC-beta3 inh: 3.6; KLK7 zymogen act: 0.4; ADAM17 inh: 0.2

What do the screens show for `CC(O)(c1cccc(F)c1)c1nc(-c2cccc(F)c2)cs1` (stereo unspecified)?
PLC-gamma1 inh: 10.7*; ADAM10 inh: 2.1; PLC-beta3 inh: -2.8; KLK7 zymogen act: -0.2; ADAM17 inh: 4.7; PLCgamma1 ctr: -2.1; PLCbeta3 conf: 0.2

What do the screens show for `CCC(C)(C)NC(=O)C(c1ccc(OC)cc1)N(CC1CCCO1)C(=O)CCC(=O)Nc1cc(C)on1` (stereo unspecified)?
PLC-gamma1 inh: 1.0; ADAM10 inh: 5.3; PLC-beta3 inh: 1.6; KLK7 zymogen act: -0.2; ADAM17 inh: -3.4

What do the screens show for `COc1cc(OC)cc(C(=O)NCC(=O)OCC(=O)N2c3ccccc3NC(=O)C2(C)C)c1`?
PLC-gamma1 inh: 10.7*; ADAM10 inh: -6.5; PLC-beta3 inh: -1.2; KLK7 zymogen act: 0.8; ADAM17 inh: 5.8; PLCgamma1 ctr: 5.0; PLCbeta3 conf: 0.5

Results for O=C(NC12CC3CC(CC(C3)C1)C2)c1ccc(S(=O)(=O)N2CCOCC2)cc1 ?
PLC-gamma1 inh: 5.0; ADAM10 inh: 8.6; PLC-beta3 inh: 11.9*; KLK7 zymogen act: -0.2; ADAM17 inh: 1.9; PLCgamma1 ctr: 6.1; PLCbeta3 conf: -0.3

What do the screens show for `CC(C)(C)NCc1cc(Br)ccc1OCc1cccs1`?
PLC-gamma1 inh: 4.3; ADAM10 inh: 8.1; PLC-beta3 inh: 1.8; KLK7 zymogen act: 0.3; ADAM17 inh: 0.8

How did COC(=O)c1ccc(OCCOc2ccccc2)cc1 do in these assays?
PLC-gamma1 inh: 10.9*; ADAM10 inh: 10.2; PLC-beta3 inh: 0.7; KLK7 zymogen act: -0.2; ADAM17 inh: 3.9; PLCgamma1 ctr: -7.3; PLCbeta3 conf: -4.1

How did N#C/C(=C\c1cc(O)c(O)c(O)c1)C(N)=O do in these assays?
PLC-gamma1 inh: 18.1*; ADAM10 inh: -3.6; PLC-beta3 inh: -23.5; KLK7 zymogen act: 5.8; ADAM17 inh: -5.0; PLCgamma1 ctr: 5.2; PLCbeta3 conf: -9.4

What do the screens show for `COC(=O)CCCCCCCCCC[N+]1(C)CCCCC1`?
PLC-gamma1 inh: 3.8; ADAM10 inh: 8.7; PLC-beta3 inh: 10.8*; KLK7 zymogen act: -0.4; ADAM17 inh: 4.3; PLCgamma1 ctr: -3.9; PLCbeta3 conf: 4.1
